Luc counter – Kinase-Glo luciferase inhibition (counter-screen); Q27757; Kinase-Glo luciferase, ATP luminescence, 8 min; Potency, µM (doses to about 38.3 µM), for inactives: top-dose activity change, negative = inhibition, usual class: inhibitors; actives 0.28% (n = 200,000); also: % is scaled to controls: 0 for no effect and ±100 for the full control effect; nearly all actives have a fitted effect of over 60% in size
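Inhibition of Kinase-Glo luciferase light generation was assessed at 10 uM ATP in pH 7.2 imidazole buffer, with luminescence measured after eight minutes at ambient temperature.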
Rab9 promoter act – activators of Rab9 promoter. Huh7 Rab9 promoter-luciferase reporter, luminescence, 24 h. Potency, µM (doses to about 9.22 µM), without a hit: at the top dose activation, negative = inhibition, most hits filed as activators. actives 2.8% (n = 320,000). AID 485297; also: % of control where 0% means no effect; nearly all actives have a fitted effect of over 60% in size
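Stable Rab9-luc Huh7, 1500 cells/well, 2 h settle; cmpd in DMSO, 24 h, 37 °C/5% CO2; luciferase reagent 10 min RT; luminescence.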
ELG1 genotox – genotoxicity induction in ELG1-luciferase HEK293T cells. HEK293T ELG1-luciferase reporter, luminescence, 16 h. Potency, µM (titrated, usually from 46 µM), without a hit: at the top dose activity change, positive = activation, most hits filed as activators. actives 1.3% (n = 330,000). AID 504466; also: % of control where 0% means no effect; nearly all actives have a fitted effect of over 60% in size
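Luminescence read-out: rising ELG1-luciferase signal, reflecting elevated ELG1 protein under genetic stress, flags genotoxic compounds. Cells were treated for 16 hr at 37 °C before ONE-Glo detection.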
NPC1 promoter act – activators of NPC1 promoter; AID 485313; actives 2.4% (n = 320,000); Potency, µM (highest dose often 9.22 µM), without a hit: at the highest dose activation, actives largely listed as activators; Huh7 NPC1 promoter luciferase reporter, 24 h; also: % of control where 0% means no effect; nearly all actives have a fitted effect of over 60% in size
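Luminescence read-out of NPC1 promoter-driven luciferase in stably transfected Huh7 cells; compounds delivered in DMSO and left 24 h at 37C, 5% CO2, qHTS titration format.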
SMN2 splice enh – SMN2 splice variant enhancement | HEK293 SMN2-luciferase splicing reporter, luminescence, 30-36 h | Potency, µM (doses to about 46.1 µM), without a hit: top-dose activity change, positive = activation, actives largely listed as activators | actives 2.8% (n = 210,000) | AID 1458; also: % of control where 0% means no effect; nearly all actives have a fitted effect of over 55% in size
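HEK293 cells carry an SMN2 […]–luciferase reporter in which exon 7 inclusion puts luciferase in frame. Cells were plated 10-12 h before compound addition, then incubated 30-36 h at 37C. ONE-Glo luminescence was read; sodium butyrate at 4.5 mM final served as control.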
FLuc modulator – firefly luciferase modulation, counter-screen for miR-21 project | P08659 | purified FLuc, Km substrates, luminescence inhibition | Potency, µM (highest dose often 57.5 µM), for the others: at the highest dose activity change, negative = inhibition, actives largely listed as inhibitors | actives 6.9% (n = 360,000);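 also: plate controls were vehicle for no effect and reference inhibitor for full effect; nearly all actives have a fitted effect of over 55% in size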
Target sequence (P08659 whole entry, looked up): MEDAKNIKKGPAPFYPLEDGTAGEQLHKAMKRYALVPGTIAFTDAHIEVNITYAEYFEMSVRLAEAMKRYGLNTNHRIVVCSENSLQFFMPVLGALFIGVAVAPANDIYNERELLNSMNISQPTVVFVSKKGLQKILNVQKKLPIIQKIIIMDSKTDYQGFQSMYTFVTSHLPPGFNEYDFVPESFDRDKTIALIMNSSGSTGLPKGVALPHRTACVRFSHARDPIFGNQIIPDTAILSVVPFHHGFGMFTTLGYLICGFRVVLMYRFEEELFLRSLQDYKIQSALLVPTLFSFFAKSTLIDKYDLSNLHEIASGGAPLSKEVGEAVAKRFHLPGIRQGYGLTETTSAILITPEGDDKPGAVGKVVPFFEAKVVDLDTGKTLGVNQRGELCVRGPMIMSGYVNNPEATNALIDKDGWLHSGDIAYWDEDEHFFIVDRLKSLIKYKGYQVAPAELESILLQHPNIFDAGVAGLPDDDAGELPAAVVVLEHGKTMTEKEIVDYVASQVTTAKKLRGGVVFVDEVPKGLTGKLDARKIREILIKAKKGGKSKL
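Purified P. pyralis luciferase, 10 nM final, with Km-level 10 uM D-luciferin and 10 uM ATP in 50 mM Tris acetate pH 7.5, 10 mM Mg acetate, 0.01% Tween-20, 0.05% BSA; 6-point qHTS titration about 60 µM downward; luminescence read.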
* = called active by the depositor; u = inconclusive; x = no result given; [ ] = remark or other dose. Shown are actives, neighbours in structure and some others; about 7.4% of the full set was active somewhere. Calls follow the shape of the dose curve; as a rule, active = well fitted curve in the direction sought with a large enough effect; inconclusive = small, poorly fitted or top-dose-only effect, or another doubt; inactive = no such curve, though single readings can be large; an effect the other way counts as inactive or inconclusive. Potency is read from the fitted curve at half-maximal effect.

SMILES	Luc counter	Rab9 promoter act	ELG1 genotox	NPC1 promoter act	SMN2 splice enh	FLuc modulator
O=C1C(c2[nH]c3ccc(S(=O)(=O)O)cc3c2O)=Nc2ccc(S(=O)(=O)O)cc21	-3%[39.9 µM]	x	x	x	x	x
COc1ccc(C(CC(=O)Nc2nccs2)n2cccc2)cc1 (stereo not given)	-9%	3.2µM*	12%	2.8µM*	10µM*	6µM*
Cc1cc(C(=O)CSc2nnc(-c3ccco3)o2)c(C)n1Cc1ccco1	0%	7%	u	0%	-21%	u
CNc1cc(OC)c(C(=O)N[C@@H]2CCN(Cc3ccccc3)[C@H]2C)cc1Cl	-2%	x	x	x	x	x
O=C(O)c1ccc(N=NNc2cccc([N+](=O)[O-])c2)cc1	-11%	0.63µM*	u	0.89µM*	11µM*	2.4µM*
O=C(c1ccco1)N1N=C(c2cccs2)CC1c1cc([N+](=O)[O-])ccc1O (stereo not given)	x	0%	10%	11%	x	17µM*
COc1cc(/C=N/NC(=O)c2cccs2)ccc1OCc1ccccc1	-2%	4%	2%	-4%	9%	u
CCCCN(C)CCCNC(=O)c1ccc2nc(N3CCCCC3)sc2c1	x	x	x	x	15%	4%
CCCOc1cccc(C2c3c(oc4cc(C)c(C)cc4c3=O)C(=O)N2CCCN2CCOCC2)c1 (stereo not given)	x	x	x	x	30%	1%
Cc1c(C(=O)O)cccc1-c1ccc(/C=N/Nc2ccc(Br)cc2)o1	-6%	u	u	u	x	12µM*
Cc1ccc2nc(C)cc(N/N=C/c3cccc(O)c3)c2c1	x	-1%	-2%	-1%	x	0%
Cc1cc(C)cc(NC(=O)CCn2c(=O)c3cccn3c3ccccc32)c1	x	-24%	-9%	-29%	x	-1%
CCN(CC)S(=O)(=O)c1ccc2c(c1)c(=O)c(C(=O)N1CCN(c3ccc(OC)cc3)CC1)cn2C	x	x	x	x	1%	-11%
CC1CCN(C(=O)c2cc(-c3ccc4c(c3)OCO4)on2)CC1	x	1.1µM*	2.9µM*	0.63µM*	x	2.7µM*
COc1cccc(Nc2nc(N)nc(CCl)n2)c1	x	-50%	-7%	-41%	x	21µM*
CC(C)=CC(=O)Nc1nnc(C)s1	-1%	16%	15%	9%	u	-17%
CC(=O)Nc1ccc(/C=N/Nc2nc3ccccc3s2)cc1	x	0.45µM*	2.6µM*	0.71µM*	x	0.95µM*
COc1cccc(O)c1O	-4%	x	x	x	-28%	x
COc1cccc(C2C(C(N)=O)=C(C)Nc3nc(-c4ccccc4Cl)nn32)c1 (stereo not given)	0%	-1%	18µM*	-4%	u	1%
CCCCC(CC)CNC(=O)CN(C)S(=O)(=O)c1ccc2c(c1)c(=O)n(C)c(=O)n2C (stereo not given)	x	x	x	x	-12%	5%
C=CCN1c2ccccc2[C@]23C[C@@H](C(=O)OC)N(S(=O)(=O)c4ccc(Br)cc4)C2=NC(C(=O)OC)=C(C(=O)OC)[C@H]13	-2%[7.66 µM]	x	x	x	-1%[9.22 µM]	x
Oc1ccc(N=Nc2ccc3ccccc3c2)cc1	x	u	2.3µM*	3.5µM*	x	1.1µM*
O=C(c1ccc(CSc2nc3ccncc3n2Cc2ccccc2F)cc1)N1CCCCC1	x	x	x	x	-20%	u
CCCNC(=O)NNC(=O)c1cc(-c2ccc3c(c2)OCO3)nc2ccccc12	x	-7%	0%	1%	x	13µM*
Cc1ccc(-c2nc(NC(=O)CSc3nnc(C)s3)ns2)cc1	2%	-7%	3%	8%	6%	19µM*
SMILES	Luc counter	Rab9 promoter act	ELG1 genotox	NPC1 promoter act	SMN2 splice enh	FLuc modulator
C=CCn1cnnc1SCC(=O)Nc1cccnc1Cl	x	4%	1%	3%	x	-1%
Oc1ccccc1/C=C/c1noc(-c2ccccc2O)n1	-3%	14%	5.8µM*	u	u	1.9µM*
Cc1ccc(Cc2c(C)nc3nc(SCC(=O)NC(C)c4ccccc4)nn3c2C)cc1 (stereo not given)	x	x	x	x	-18%	-6%
COc1ccc(NC(=O)COC(=O)/C=C/c2ccc(OC)c(S(=O)(=O)N3CCOCC3)c2)cc1	-3%	10%	3%	-1%	9%	1%
COc1ccc(Cl)cc1NS(=O)(=O)c1c(C)nc2scc(C)n2c1=O	x	x	x	x	9%	6%
COc1cccc(C2C(C(=O)Nc3cccnc3)=C(C)Nc3nc(SCc4ccccc4)nn32)c1 (stereo not given)	x	x	x	x	-3%	0%
O=S1(=O)c2cccc3cccc(c23)N1Cc1nnc(-c2ccccc2Br)o1	-1%	3%	-2%	3%	-45%	-1%
CC(C)c1ccc(/C=C2\SC(=S)N(CC(=O)NCCCN3CCOCC3)C2=O)cc1	x	0%	u	6%	x	1.3µM*
COCCOCCn1c(/C=C/c2ccccc2)nc2ccccc21	u	1.4µM*	u	1.4µM*	13µM*	1.7µM*
O=C(Nc1cc(-c2ccc(Cl)cc2)no1)c1ccc(F)cc1	x	x	x	x	9%	4%
C=C(C)C(=O)OCCCCCC	x	x	x	x	-1%	x
CCSc1nnc(NC(=O)Cc2ccc(OC)cc2)s1	1%	10%	0%	1%	-6%	0%
COc1ccc(CCN(C)C(=O)c2cc(-c3ccccc3)nc3ccccc23)cc1OC	x	18%	-12%	3%	x	15µM*
COc1cc([N+](=O)[O-])ccc1N/C=C/C(=O)c1cccs1	u	1.1µM*	u	0.5µM*	1.6µM*	0.12µM*
CCOc1ccc(NC(=O)c2ccc(NC(=O)COC(=O)Cc3ccc(OC)cc3)cc2)cc1	0%	2.5µM*	u	3.5µM*	11µM*	0%
N=C(N)SCc1cccc2c(=O)cc(-c3ccccc3)oc12	-2%[7.66 µM]	x	x	x	-8%[9.22 µM]	x
Brc1ccc(-c2ncc(-c3ccccc3)cn2)cc1	-7%	0.71µM*	0.82µM*	0.5µM*	7.9µM*	0.43µM*
CC(/C=N/NC(=O)c1cccc([N+](=O)[O-])c1)=C\c1ccccc1	-12%	21%	9%	u	-2%	-13%
COc1ccc(CCN2C(=O)CN(C3CCCCCC3)C(=O)C2c2ccc(C)cc2)cc1OC (stereo not given)	x	x	x	x	x	4%
Cc1ccc(Cn2c(C)c3cnn(CC(=O)NC4CCCC4)c(=O)c3c2C)cc1	x	1.3µM*	12%	u	x	u
CCC(=O)Nc1cccc(NC(=S)NC(=O)c2cccs2)c1	0%	u	u	u	28µM*	6µM*
O=C(NC1CCCC1)c1ccc(CSc2nc3cccnc3n2Cc2ccccc2F)cc1	x	x	x	x	x	-17%
Cc1ccc(C)c(N2CCN(S(=O)(=O)c3ccc(C(=O)N(C)C)s3)CC2)c1	x	x	x	x	x	2%
COC(=O)C(C)N1C(=O)S/C(=C/c2cc(C)n(C(C)C)c2C)C1=O (stereo not given)	-3%	3.2µM*	u	1%	14%	13µM*
O=C(Cc1cccs1)Nc1nc2c(s1)CCCC2	-4%	2.8µM*	u	u	13µM*	17µM*
Cn1ncc2c(N3CCN(c4ccccc4Cl)CC3)ncnc21	x	x	x	x	x	-9%
c1ccc2c(COn3nnc4ccccc43)cccc2c1	3%	2.5µM*	8.9µM*	u	x	11µM*
